Source: PubChem BioAssay AID1851 (National Center for Advancing Translational Sciences (NCATS), 2009)
Values joined by “and” are separate entries in the source; they are usually repeats but may differ in a detail not shown here. Equal entries are not always repeated. Among all 16,000 compounds or so, about 4,000 (25%) were called active. Not shown: some 26% with an inconclusive outcome. A selection follows. A number with no mark means an inactive call. Calls come from the whole dose curve; as a rule, active = well fitted curve in the direction sought with a large enough effect; inconclusive = small, poorly fitted or top-dose-only effect, or effect the other way; inactive = no such curve, though single readings can be large or run the other way.

Biological target: Cytochrome P450 2C9 (Homo sapiens) (UniProt P11712)
Sequence (P11712 whole entry, looked up): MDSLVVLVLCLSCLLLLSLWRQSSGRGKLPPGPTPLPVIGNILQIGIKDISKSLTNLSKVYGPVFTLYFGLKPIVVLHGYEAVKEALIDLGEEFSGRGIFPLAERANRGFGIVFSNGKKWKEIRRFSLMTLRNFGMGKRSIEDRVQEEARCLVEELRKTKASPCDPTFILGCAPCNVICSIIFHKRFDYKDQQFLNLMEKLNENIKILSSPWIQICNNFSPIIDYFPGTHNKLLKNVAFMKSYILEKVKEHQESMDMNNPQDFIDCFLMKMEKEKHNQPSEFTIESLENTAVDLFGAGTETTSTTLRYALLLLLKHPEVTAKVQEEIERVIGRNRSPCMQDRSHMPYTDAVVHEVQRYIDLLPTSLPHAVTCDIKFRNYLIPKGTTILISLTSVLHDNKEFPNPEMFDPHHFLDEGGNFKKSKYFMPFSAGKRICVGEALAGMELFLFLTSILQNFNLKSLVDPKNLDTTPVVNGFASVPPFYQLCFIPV
Assay: Cytochrome panel assay with activity outcomes
Settings: recombinant CYP, pro-luciferin dealkylation, luminescence, p450-cyp2c9; series mostly up to 57.1 µM; activity, negative = inhibition: at the top concentration
% is set by controls: 0 for no effect and ±100 for the full control effect.

Row | SMILES | activity, negative = inhibition | AC50
1 | O=C1Nc2ccc(F)cc2C12Nc1ccccc1-c1nnc(SCc3ccccc3F)nc1O2 (stereo unspecified) | – | 2 µM (active)
2 | COc1cccc(-c2noc(Cn3nc(C)c([N+](=O)[O-])c3C)n2)c1 | – | 4.47 µM (active)
3 | CCNc1ncc2nc(-c3cc(F)cc(F)c3)c(=O)n(CCOC)c2n1 | -10.3% | –
4 | O=S(=O)(c1cnccc1N1CCN(CCO)CC1)N1CCCC1 | 8.09% [at 11.4 µM] | –
5 | COc1cccc(-c2nc(N(C)Cc3ccco3)c3ccccc3n2)c1 | -10.2% [at 2.29 µM] | –
6 | Cc1ccc(COc2ccc(Br)cc2/C=N/O)cc1 | – | 2.82 µM (active)
7 | Cc1noc(C)c1-c1cncnc1NCc1ccccc1 | 18.5% [at 2.29 µM] | –
8 | CNc1nc(-c2ccccc2C(F)(F)F)nc2ccccc12 | 19.6% [at 2.29 µM] | –
9 | Cc1cnc(CNc2ccnc(-c3ccoc3)n2)cn1 | 12.6% [at 2.29 µM] | –
10 | CN(C)CCCN1CCC2(CCC(C(C)(C)C)CC2)CC1 | 13% [at 11.4 µM] | –
11 | O=C(c1ccco1)N1CCC2(CC1)CN(c1ccccn1)C2 | 2.21% | –
12 | CC1=CC(C)(C)Nc2ccc(CSc3ccccc3)cc21 | – | 0.2 µM (active)
13 | CN(C)c1ncc2nc(-c3ccc(Cl)cc3)c(=O)n(C[C@H]3CCCO3)c2n1 | 14.6% | –
14 | NC(=O)NC(=O)[C@H]1CCCC[C@@H]1C(=O)O | 7.71% [at 11.4 µM] | –
15 | O=C(c1ccncc1)N1CCC2(CCCN(Cc3ccncc3)C2)CC1 | – | 5.01 µM (active)
16 | Cc1ncc2c(c1O)COP(=O)(O)OC2 | -10.3% | –
17 | CC(C)Oc1cccc(C(=O)NC(=S)N2CCN(c3ccc(C(F)(F)F)cc3[N+](=O)[O-])CC2)c1 | – | 3.16 µM (active)
18 | O=C(CSC1CC(=O)N(CC(c2ccccc2)c2ccccc2)C1=O)Nc1ccc(Cl)cc1 (stereo unspecified) | – | 3.98 µM (active)
19 | O=C1CC(c2ccc3c(c2)OCO3)Sc2nc3ccccc3n21 (stereo unspecified) | – | 3.16 µM (active)
20 | NC(=O)CCCC1=NS(=O)(=O)c2ccccc2N1 | -18.2% | –
21 | O=C(O)c1cc2ccccc2c(Cc2cc3ccccc3c(C(=O)O)c2O)c1O (tested in a mixture with another compound) | -15.8% [at 25.6 µM] | –
22 | COC(=O)CNC(=O)CCCCC(=O)NCC(=O)OC | 5.38% | –
23 | Brc1ccc(-c2csc(N3CCC(c4ccccc4)C3)n2)cc1 (stereo unspecified) | – | 10 µM (active)

Row | SMILES | activity, negative = inhibition | AC50
24 | N#Cc1c(-c2ccccc2)no[n+]1[O-] | 4.32% | –
25 | CO[C@@H]1COC(=O)C/C=C\[C@H](C)[C@@H](NS(=O)(=O)c2ccc(C)cc2)COC(=O)C/C=C\[C@@H]1C | -12.8% [at 11.4 µM] and 11% [at 11.4 µM] | –
26 | O=C(CCCN1CCC(O)(c2cccc(C(F)(F)F)c2)CC1)c1ccc(F)cc1 | 19.7% | –
27 | O=C(Nc1c(C(=O)N2CCCCC2)cnn1-c1ccccc1)c1ccco1 | -26.3% | –
28 | CC(CC(=O)O)(CC(=O)O)c1ccccc1 | 13.9% [at 11.4 µM] | –
29 | CC(=O)c1ccc(N2CCC(c3cc(-c4ccc(Cl)cc4)n[nH]3)CC2)c([N+](=O)[O-])c1 | – | 3.98 µM (active)
30 | Cc1ccccc1-c1nc(NC2CC2)c2ccccc2n1 | 3.04% [at 2.29 µM] | –
31 | CCCc1nnc(SCC(=O)N2CCCCC2)n1CCCOC | -3.43% | –
32 | OC[C@H]1NC[C@@H](O)[C@@H](O)[C@H]1O | -27% | –
33 | Cn1cc(/C=N/n2cnc3scc(-c4ccccc4)c3c2=O)c2ccccc21 | – | 5.01 µM (active)
34 | COc1nc(Cl)nc(Cl)c1Cl (tested in a mixture with another compound) | -7.53% [at 11.4 µM] | –
35 | O=C1CC(N2CCN(CCc3ccccn3)CC2)C(=O)N1c1ccc(Cl)cc1 (stereo unspecified) | -8.6% | –
36 | CN(Cc1ccco1)c1ncncc1-c1ccoc1 | -8.69% [at 2.29 µM] | –
37 | FC(F)(F)c1ccccc1-c1nc(NCc2cccnc2)c2ccccc2n1 | -20.3% [at 2.29 µM] | –
38 | COC(=O)[C@@]1(Cc2ccc(F)cc2)[C@H]2c3cc(C(=O)N4CCCC4)n(Cc4ccc(S(C)(=O)=O)cc4)c3C[C@H]2CN1C(=O)c1ccccc1 | – | 25.1 µM (active)
39 | O=S(=O)(/N=C(\Sc1ccccc1)c1ccccc1)c1ccc(Cl)cc1 | – | 3.98 µM (active)
40 | O=c1[nH]c2cc(Br)cnc2nc1/C=C(\O)c1ccc(F)cc1 | -13.1% | –
41 | COc1ccc(C(=O)OC(C)CN2CCN(C)CC2)cc1OC (stereo unspecified) | -0.413% | –
42 | Cc1[nH]n2c(=O)c(C#N)c(-c3ccccc3)nc2c1-c1ccccc1 | – | 11.2 µM (active)
43 | O=C(C[C@@H]1C=Cc2ccccc2N1C(=O)c1ccccc1)c1ccccc1 | – | 2.51 µM (active)
44 | Nc1n[nH]c2ccccc12 | -15.6% [at 11.4 µM] | –
45 | COc1ccc(C(=O)N2CCC3(CC2)CCN(c2ncccn2)CC3)cc1 | -29.8% | –
46 | Cc1nc(SCC(=O)Nc2ccc3c(c2)OCCO3)c2oc3ccccc3c2n1 | – | 2 µM (active)

Row | SMILES | activity, negative = inhibition | AC50
47 | C=CC[C@@H](C(=O)O)c1ccccc1 | -1.11% [at 11.4 µM] | –
48 | O=C(O)Cn1c(-c2ccccc2)nc2ccccc21 | -9.81% | –
49 | Cc1cccc(C(=O)NNC(=O)C2CCCO2)c1 (stereo unspecified) | -2.49% | –
50 | Cc1ccccc1NC(=O)C1CC(=O)N(c2ccc3c4c(cccc24)CC3)C1 (stereo unspecified) | 12.2% | –
51 | O=C1S/C(=C/c2ccc(N3CCOCC3)o2)C(=O)N1Cc1ccc(F)cc1 | – | inactive
52 | CCOC(=O)N1CCC(NC(=O)CSCc2cnn(-c3ccccc3)c2-n2cccc2)CC1 | – | 4.47 µM (active)
53 | COC(=O)N1CCC2(CCN(C(=O)Nc3ccc(OC)cc3)CC2)CC1 | -9.69% | –
54 | C=CC[C@@H]1C=C[C@@H](O/N=C\c2ccc(C(=O)N3[C@H](c4ccc(C)cc4)[C@@H](C)CC[C@H]3C(=O)OC)cc2)[C@@H](CO)O1 | – | 3.98 µM (active)
55 | Cc1c(C=O)c2ccccn2c1C(=O)c1ccncc1 | – | 7.94 µM (active)
56 | CCOc1ccc(OCc2ccc(C(=O)N3CCc4ccccc4C3)o2)cc1 | – | 5.01 µM (active)
57 | Cc1cc([N+](=O)[O-])nn1CC(=O)NNC(=S)Nc1ccc(F)cc1 | -30% | –
58 | O=C1c2ccccc2C2=Nc3ccccc3SC(c3ccccc3F)C12 (stereo unspecified) | – | 0.0891 µM (active)
59 | Cc1cc(=O)oc2cc(O)c(CN(C)CC(=O)O)cc12 | -0.896% [at 11.4 µM] | –
60 | O=C(O)c1c(-c2c3ccc(=O)cc-3oc3cc(O)ccc23)cc2ccccc2c1-c1ccccc1 | 13% [at 11.4 µM] | –
61 | C/C(=N\O)c1ccc2[nH]ccc2c1 | -8.4% | –
62 | COc1cccc(N2C(=O)C(CC(=O)Nc3ccccc3)N(C3CCCCC3)C2=O)c1 (stereo unspecified) | – | 8.91 µM (active)
63 | CC(C)Cn1c(-c2ccc(Cl)cc2)cnc1SCC(=O)N1CCOCC1 | – | 14.1 µM (active)
64 | CC(C)OC(=O)C1=C2SCC(=O)N2C(N)=C(C#N)C1 | – | 8.91 µM (active)
65 | COc1ccccc1CCn1c(=O)c(CCc2ccccc2)nc2cncnc21 | – | 7.94 µM (active)
66 | CCc1nnc(NC(=O)c2cc(-c3ccccc3)nn2-c2ccccc2)s1 | – | 8.91 µM (active)
67 | Cc1ccc(C2=C(Cl)C(=O)C(c3ccc(C)cc3)=C(Cl)C2=O)cc1 | – | 1.58 µM (active)
68 | C[N+](C)(N)CCC[N+](C)(C)N | 15.9% [at 11.4 µM] | –
69 | Cc1ccc(C2C(=O)N(C3CCCC3)CC(=O)N2CC2COc3ccccc3O2)cc1 (stereo unspecified) | – | 11.2 µM (active)

Row | SMILES | activity, negative = inhibition | AC50
70 | Cc1ccccc1OC1C(=O)N(Cc2ccc3c(c2)OCO3)C1c1sccc1C (stereo unspecified) | – | 7.94 µM (active)
71 | CSC1=C(C#N)C(c2ccccc2Cl)C2=C(N1)c1ccccc1C2=O (stereo unspecified) | – | 1 µM (active)
72 | N#CC(CC(=O)O)=C(c1ccccc1)c1ccccc1 | -16.4% [at 11.4 µM] | –
73 | CC(=O)NCCNc1nc(-c2ccc(C(=O)N(C)C)cc2)nc2ccccc12 | 6.97% [at 2.29 µM] | –
74 | CCNc1ncc2ncc(=O)n(Cc3ccc(F)cc3)c2n1 | – | 20 µM (active)
75 | CCN(c1ccccc1)S(=O)(=O)c1ccc(NC(=S)NC(=O)c2ccc(Br)o2)cc1 | – | 1.58 µM (active)
76 | CC[C@]1(O)C[C@H]2CN(CCc3c([nH]c4ccccc34)[C@](C(=O)OC)(c3cc4c(cc3OC)N(C=O)[C@H]3[C@@](O)(C(=O)OC)[C@H](OC(C)=O)[C@@]5(CC)C=CCN6CC[C@]43[C@H]65)C2)C1 | 0.0764% | –
77 | C[C@@H]1c2ccccc2CN1CC1=NCCN1 | 9.84% | –
78 | O[C@@H](COc1cccc2ccccc12)CN1CCOCC1 | 5.45% [at 11.4 µM] | –
79 | c1csc(CNc2nc(-c3ccoc3)nc3ccccc23)c1 | -11.2% [at 2.29 µM] | –
80 | O=C(Nc1cccc(Cl)c1)Nn1cnnc1 | 8% [at 11.4 µM] | –
81 | O=C(CCc1ccccc1)NNC(=O)c1ccco1 | -10.8% | –
82 | CN(C)CCCNc1c(C(=O)O)cnc2c1cnn2C | 12.5% | –
83 | N#CC1=C(N)OC2=C(C(=O)CCC2)C12CCC1(CC2)OCCO1 | -53.9% | –
84 | O=C(O)/C=C\C(=O)Nc1ncn[nH]1 | -8.21% [at 11.4 µM] | –
85 | CO[C@@H]1COC(=O)[C@H](C)NC(=O)C/C=C\[C@@H](C)[C@@H](NS(=O)(=O)c2ccc(C)cc2)COC(=O)C/C=C\[C@@H]1C | -0.567% [at 11.4 µM] | –
86 | CC(C)(C)NC(=O)COC(=O)c1cncc(Br)c1 | -9.05% | –
87 | COc1cccc(C(C#N)N2N=C(C)CC2(C)C)c1O (stereo unspecified) | – | inactive
88 | CO[C@H]1COC(=O)C/C=C\[C@@H](C)COC(=O)[C@@H](CCSC)NC(=O)C/C=C\[C@@H]1C | -2.93% [at 11.4 µM] and 12.5% [at 11.4 µM] | –
89 | OC[C@@H]1O[C@@H](n2cnc3c(NC4CCCC4)ncnc32)[C@H](O)[C@H]1O | -16.1% | –
90 | Cc1ccc(S(=O)(=O)N[C@H](CO)C(=O)O)cc1 | -14.1% [at 11.4 µM] | –
91 | COc1ccc(S(=O)(=O)Nc2ccc(F)cc2)c(C)c1C | – | 8.91 µM (active)
